Screen size: about 5,600 compounds; about 4,500 (80%) were called active. So high a share suggests a set chosen from earlier hits. The list is a sample of the results. A number with no mark means an inactive call. No stated cut-off is given here; in the data, active means inhibition above about 10%; inactive means the rest.

We go through 94 compounds from PubChem BioAssay AID652141 (The Scripps Research Institute Molecular Screening Center, 2013).

This experiment is described as follows: GDH-TPI coupling enzyme inhibitors, artefact control for M. tuberculosis FBA inhibitor project, biochemical, fluorescence, high throughput (AID 652141). The following applies: GDH-TPI coupled enzyme counterscreen, at 1 µM, active compounds read high. (In general: Counterscreens check selectivity or assay interference.)
Broadly, the inhibition is the change of the read-out against control, counted positive when it falls. On to `CC12CCC(C(=O)N3CCN(c4ncccn4)CC3)(c3nc4ccccc4nc31)C2(C)C` (centres undefined), for which the inhibition was 143% (active).
Take `CCCc1cc(=O)oc2c(C)c(OCC(=O)N3CCC(C(=O)O)CC3)ccc12`: the inhibition was -7.26%.
With `N#CC1(Nc2ccc3c4c(cccc24)CC3)CCCCC1` the figure was 103% (active); with `CCc1c(C)nc2cc(C)[nH]n2c1=O`, 41.7% (active); with `Fc1ccc(COc2cccc(-c3n[nH]c(=S)o3)c2)cc1`, 137% (active).
With `COCc1cc(=O)[nH]c2cc(NC(=O)C(F)(F)F)c(C)cc12` the figure was 67.2% (active).
With `CCOc1ccc2nc(NCCNS(=O)(=O)c3ccccc3)c(C#N)cc2c1` the figure was 15.8% (active); with `CC(C)(C)OC(=O)NNc1c2ccccc2nc2ccccc12`, -5.25%.
Take `COc1ccccc1C(=O)Nc1ccc(OCC(=O)N2CCCCC2)cc1`: the inhibition is 137% (active).
With `O=C(NCCN1CCN(Cc2ccccc2)CC1)c1cc2c(=O)[nH]c3ccccc3c2s1` the figure was 125% (active); with `Cc1cc(C)c(-c2c(O)c3ccccc3n(C)c2=O)c(C)c1`, 61.1% (active); with `CCc1cc(=O)oc2c(C)c(OCC(=O)N3CC[C@@]4(O)CCCC[C@H]4C3)ccc12`, 99.4% (active).
In the case of `CC(Nc1nc(N2CCOCC2)nc2ccccc12)c1ccccc1` (centres undefined) it was 31% (active); in that of `CC[C@@H]1Cc2cc(O)ccc2C2=C1c1ccc(O)cc1C[C@H]2CC`, 79.8% (active); in that of `CCC1C(=O)c2ccccc2N(C)C1=O` (centres undefined), -6.39%.
In the case of `CCCC/C=C/c1cccc2nncn12` it was 54% (active); in that of `Cc1ccc2nc(-c3ccco3)c(Cc3cccc(Cl)c3)n2c1`, 63.6% (active); in that of `COc1ccccc1N1N=C(c2cccs2)CC1c1ccccc1` (centres undefined), 46.6% (active).
For the compound `CCOC(=O)c1[nH]c2ccc(OC)cc2c1NC(=O)N1CCOCC1`, the inhibition is 100% (active).
Take `CN1CCc2c(sc3c2c(NCc2ccco2)nc2nnnn23)C1`: the inhibition is 183% (active).
Regarding `COc1ccc2c(c1)cc1n2CCN=C1NN`, the inhibition is 89.8% (active).
With `COc1ccc(C2NC(=O)c3ccccc3N2)cc1` (centres undefined) the figure was 122% (active); with `O=C(c1cc(-c2ccco2)nc2ccccc12)N(Cc1nnc(-c2ccc(Cl)cc2)o1)C1CC1`, 72.7% (active).
With `O=C(CCc1ccccc1)Nc1cccc(-c2nnc(-c3ccco3)o2)c1` the figure was 69.8% (active); with `Cc1nn(-c2ccccc2)nc1C(=O)OCC(=O)N1CCCCC1C` (centres undefined), -3.64%; with `CCC(C)N(C(=O)COC(=O)C1C(C(=O)OC)=C(C)NC(C)=C1C(=O)OC)C1CCS(=O)(=O)C1` (centres undefined), 111% (active).
In the case of `COc1ccc(-c2nc3cc(C)ccn3c2NC2CCCCC2)cc1SC1CCCCC1` it was 41.2% (active); in that of `COc1ccc(C2CC(c3cccs3)=NN2c2ccccc2)cc1` (centres undefined), 23.7% (active); in that of `CC1=CC2=NC(=O)CC(C)(C(=O)N(CC(=O)NC(C)(C)C)Cc3ccccc3)N2C=C1` (centres undefined), 4.57%.
`O=C(NCCN1CCOCC1)c1cc(-c2cccs2)nc2ccccc12`: the inhibition is -3.18%.
In the case of `O=C(Nc1cccc2ccccc12)N1CCN(Cc2ccc3c(c2)OCO3)CC1` it was 34.8% (active); in that of `Oc1ccccc1C1=NN(c2ccccc2)C(c2ccccc2)C1` (centres undefined), 84% (active).
Consider `COc1ccc(-c2oc3ncnc(NCCCO)c3c2-c2ccc(OC)cc2)cc1`, for which the inhibition was 39.6% (active).
With `O=C(Nc1nncs1)c1ccccc1NS(=O)(=O)c1cccs1` the figure was 115% (active); with `COCCN(CCOC)c1nc(N)c2c(N)nc3c(c2c1C#N)CC(=O)N3Cc1ccc(Cl)cc1`, 79% (active).
In the case of `COc1ccc(C2C3=C(CCCC3=O)N(CC(=O)O)C3=C2C(=O)CCC3)cc1` it was 107% (active); in that of `Cc1cc(C)c2c(NC(=O)C3CC3)nn(C)c2n1`, 72.7% (active); in that of `CCOc1c2ccc(C(=O)NC3CCCc4ccccc43)cc2nn1CC` (centres undefined), 7.23%.
As to `CN(C)c1ccc(/C=N/NC(=O)C(O)c2ccc(Br)cc2)cc1` (centres undefined), the inhibition was 64% (active).
For `Cc1cccc2c1-c1sc(C(=O)NCCCN3CCc4ccccc4C3)cc1CO2`, the inhibition was -4.07%.
With `Cc1cccc(NC(=O)c2sc3nc(N4CCOCC4)c4c(c3c2N)CCCC4)c1` the figure was 77% (active).
Turning to `CC(C)(C)C(=O)Nc1cccc(-c2ccc[nH]2)n1`, the inhibition was 71% (active).
Take `CCN1CCc2c(C#N)c(NCc3ccccc3)nc(NCCO)c2C1`: the inhibition is 139% (active).
In the case of `CCCc1nc2oc3c(=O)[nH]cnc3c2c2c1COC(C)(C)C2` it was 101% (active).
With `O=C(CCC(=O)N/N=C/c1ccc(Br)o1)N/N=C/c1ccc(Br)o1` the figure was 88.2% (active); with `Cc1ccc(NC(=O)CN(C)C(=O)COC(=O)c2nccnc2N)cc1`, -3.67%; with `CCOc1ccc(-c2nnc(-c3ccco3)o2)cc1`, 65% (active).
With `Cn1nc(-c2ccc(Cl)cc2)c2cc(C(=O)NCc3ccco3)sc21`, the inhibition is 33.3% (active).
With `COc1cc(/C=C/c2ccc(/C=C/c3cc(OC)c(OC)c(OC)c3)cc2)cc(OC)c1OC`, the inhibition is 11.4% (active).
With `Cc1ccn2c(c1)nc(=O)c1cc(S(=O)(=O)N3CCC(C)CC3)ccc12` the figure was -0.78%; with `O=c1oc2ccccc2cc1-c1cn(-c2ccccc2)c(=S)[nH]1`, 13.5% (active); with `C[C@H](O)[C@@H]1C(=O)N2CCc3c([nH]c4ccccc34)[C@@H]2C[C@@H]1N(C)C(=O)Nc1ccc(F)cc1`, 182% (active).
Regarding `Cc1cc(C)cc(NC(=O)CSc2ccccc2)c1`, the inhibition was 58.2% (active).
Regarding `Cc1cc(=O)oc2c1ccc1ccccc12`, the inhibition was 71.6% (active).
Turning to `Cc1c(Cc2ccccc2)c(=O)oc2cc(OCC(N)=O)ccc12`, the inhibition was 899% [above what the read-out allows, likely interference] (active).
As for `COC(=O)c1c(C)c(C)nc(N)c1C#N`, the inhibition is 49.5% (active).
In the case of `CN(C)CCCn1c(N)c(C#N)c2nc(C#N)c(C#N)nc21` it was 76.3% (active).
With `CCNC(=S)Nc1ccc2c(c1)c(=O)n(C)n2Cc1ccc(Cl)cc1` the figure was -3.99%.
With `COCCCNC(=O)/C(C#N)=C/c1c(N2CCCCCC2)nc2ccccn2c1=O` the figure was 50.5% (active).
For `Cc1cc(C)c2nc3nc(C)cc(C)c3c(N)c2c1`, the inhibition was 22.9% (active).
In the case of `O=C(NCCCN1CCOCC1)c1cnn2c(-c3ccccc3)cc(-c3ccccc3)nc12`, the inhibition is 79.2% (active).
Regarding `Cc1nc2ccc(NC(=O)N3CCC(c4ccccc4)C3)cc2nc1C` (centres undefined), the inhibition is 70.1% (active).
In the case of `Cc1ccsc1C(=O)N[C@@H](C)c1nnc2ccccn12`, the inhibition was 110% (active).
In the case of `O=C1CC2(CCCCC2)Oc2ccc(OCC(=O)N3CCOCC3)cc21`, the inhibition was 0.92%.
On to `CCOC(=O)N1CCC(NC(=O)c2cnn3ccccc23)CC1`, for which the inhibition was 33.9% (active).
With `Cc1ccc2nc(/C(C#N)=C\c3ccc(OC(=O)c4cccs4)cc3)[nH]c2c1` the figure was 39% (active); with `Cc1coc2c1c(C)cc1oc(=O)c(CC(=O)NCC(=O)N[C@H](C(=O)O)C(C)C)c(C)c12`, 49.8% (active).
Turning to `N#Cc1c(N)n(CCOC(=O)c2ccc(Cl)cc2)c2nc3ccccc3nc12`, the inhibition is 27.5% (active).
With `COCCCn1c(CCC(=O)O)ccc1-c1ccc(F)cc1` the figure was 43.6% (active).
Turning to `CN1C(=O)c2ccc(NC(=O)C3CCCCC3)cc2C1=O`, the inhibition is -2.4%.
With `COC(=O)COc1cc(C)cc2oc(=O)c3c(c12)CCCC3` the figure was 105% (active).
With `COc1ccc2c3c(c(=O)oc2c1OCC(=O)C(C)(C)C)CCCC3` the figure was 51% (active).
Turning to `CN(CCc1ccccn1)S(=O)(=O)c1ccc2c3c(cccc13)C(=O)N2`, the inhibition was 103% (active).
With `CN(C)CCCNC(=O)c1ccc2[nH]c3ccccc3c2c1` the figure was 96.7% (active); with `CC(C)Cn1c(N)c(C(=O)NCc2cccs2)c2nc3ccccc3nc21`, 29.6% (active).
With `Nc1ccccc1C(=O)NC1CCCCNC1=O` (centres undefined) the figure was 141% (active).
In the case of `COc1ccc2oc(=O)c(C(=O)N3CCCC3)cc2c1` it was 99.7% (active); in that of `CN(CCOc1ccccc1)C(=O)c1cc(-c2ccco2)nc2ccccc12`, -2.35%.
With `Cc1cc(C)c2nc(-c3ccco3)cc(C(=O)O)c2c1`, the inhibition was 2.96%.
With `CCOC(=O)c1cc2cc(C)ccc2[nH]1` the figure was 42.5% (active); with `Cc1ccc(-c2nc3ccccc3c(=O)n2-c2ccc(Br)cn2)cc1`, 98.6% (active).
In the case of `CCc1c(C)c2ccc(OC3CCCCC3=O)cc2oc1=O` (centres undefined) it was 78% (active); in that of `Cn1cccc1-c1nc2ccccc2n1C`, 9.72%.
In the case of `CCCn1c(=O)c(-c2ccccc2)c(O)c2ccccc21` it was 75.9% (active).
`Cn1cc(-c2ccccc2)cc(C#N)c1=O`: the inhibition was 79.8% (active).
As to `COc1ccc(CNC(=O)c2c[nH]c3c(OC)cc(OC)cc3c2=O)cc1`, the inhibition is -3.81%.
With `CN1c2ccc(C=O)c3c(C=O)ccc(c23)N(C)C1(C)C` the figure was 19.9% (active); with `O=C(NC1CCN(Cc2ccccc2)CC1)c1cc(Br)c(Br)[nH]1`, 764% [above what the read-out allows, likely interference] (active).
Take `COCCCNC(=S)NCCNc1nc2cc(C)c(C)cc2cc1C#N`: the inhibition was 60.5% (active).
With `CC1(C)CC(=O)c2cc(OCC(=O)NCC3CCCO3)ccc2O1` (centres undefined) the figure was -4.8%; with `CCOc1ccccc1C1CC(c2ccccc2)Nc2nc(N)nn21` (centres undefined), 132% (active).
In the case of `O=C(O)Cc1sc(-c2ccc(C(=O)O)cc2)nc1-c1ccccc1` it was -7.95%; in that of `CCOC(=O)c1c(-c2ccccc2)oc2ccc(OCC(=O)NN)cc12`, 74.7% (active).
With `Cc1cc(OCC(=O)NCC(O)c2ccccc2)c2c(C)c(C)c(=O)oc2c1` (centres undefined) the figure was 187% (active).
